Results from the supplement of paper PMC12819154, “High-throughput peptide-centric local stability assay extends protein–ligand identification to membrane proteins, tissues and bacteria” (Nature Structural & Molecular Biology, 2025).

These targets were tested with CN[C@@H]1C[C@H]2O[C@@](C)([C@@H]1OC)n1c3ccccc3c3c4c(c5c6ccccc6n2c5c31)C(=O)NC4 [staurosporine] (assay: log2 fold change of tryptic peptide abundance, ligand vs vehicle (limited proteolysis) (log2 ratio); higher = more trypsin-susceptible (destabilized)). Details: ligand concentration: 20 uM; sample: mouse liver crude lysate; replicate design: treated separately.

UniProt Q9WU19, sequence (Q9WU19 whole entry): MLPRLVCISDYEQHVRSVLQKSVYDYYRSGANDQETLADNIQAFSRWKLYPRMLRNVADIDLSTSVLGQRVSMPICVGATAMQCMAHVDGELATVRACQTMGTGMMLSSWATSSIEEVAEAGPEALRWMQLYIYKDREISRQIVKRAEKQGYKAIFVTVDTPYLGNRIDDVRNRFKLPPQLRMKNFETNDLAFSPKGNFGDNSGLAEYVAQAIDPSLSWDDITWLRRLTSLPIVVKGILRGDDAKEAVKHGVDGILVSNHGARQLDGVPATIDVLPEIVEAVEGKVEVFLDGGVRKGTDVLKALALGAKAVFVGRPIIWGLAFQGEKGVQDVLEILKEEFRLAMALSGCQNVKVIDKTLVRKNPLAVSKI
UniProt Q01705, sequence (Q01705 whole entry): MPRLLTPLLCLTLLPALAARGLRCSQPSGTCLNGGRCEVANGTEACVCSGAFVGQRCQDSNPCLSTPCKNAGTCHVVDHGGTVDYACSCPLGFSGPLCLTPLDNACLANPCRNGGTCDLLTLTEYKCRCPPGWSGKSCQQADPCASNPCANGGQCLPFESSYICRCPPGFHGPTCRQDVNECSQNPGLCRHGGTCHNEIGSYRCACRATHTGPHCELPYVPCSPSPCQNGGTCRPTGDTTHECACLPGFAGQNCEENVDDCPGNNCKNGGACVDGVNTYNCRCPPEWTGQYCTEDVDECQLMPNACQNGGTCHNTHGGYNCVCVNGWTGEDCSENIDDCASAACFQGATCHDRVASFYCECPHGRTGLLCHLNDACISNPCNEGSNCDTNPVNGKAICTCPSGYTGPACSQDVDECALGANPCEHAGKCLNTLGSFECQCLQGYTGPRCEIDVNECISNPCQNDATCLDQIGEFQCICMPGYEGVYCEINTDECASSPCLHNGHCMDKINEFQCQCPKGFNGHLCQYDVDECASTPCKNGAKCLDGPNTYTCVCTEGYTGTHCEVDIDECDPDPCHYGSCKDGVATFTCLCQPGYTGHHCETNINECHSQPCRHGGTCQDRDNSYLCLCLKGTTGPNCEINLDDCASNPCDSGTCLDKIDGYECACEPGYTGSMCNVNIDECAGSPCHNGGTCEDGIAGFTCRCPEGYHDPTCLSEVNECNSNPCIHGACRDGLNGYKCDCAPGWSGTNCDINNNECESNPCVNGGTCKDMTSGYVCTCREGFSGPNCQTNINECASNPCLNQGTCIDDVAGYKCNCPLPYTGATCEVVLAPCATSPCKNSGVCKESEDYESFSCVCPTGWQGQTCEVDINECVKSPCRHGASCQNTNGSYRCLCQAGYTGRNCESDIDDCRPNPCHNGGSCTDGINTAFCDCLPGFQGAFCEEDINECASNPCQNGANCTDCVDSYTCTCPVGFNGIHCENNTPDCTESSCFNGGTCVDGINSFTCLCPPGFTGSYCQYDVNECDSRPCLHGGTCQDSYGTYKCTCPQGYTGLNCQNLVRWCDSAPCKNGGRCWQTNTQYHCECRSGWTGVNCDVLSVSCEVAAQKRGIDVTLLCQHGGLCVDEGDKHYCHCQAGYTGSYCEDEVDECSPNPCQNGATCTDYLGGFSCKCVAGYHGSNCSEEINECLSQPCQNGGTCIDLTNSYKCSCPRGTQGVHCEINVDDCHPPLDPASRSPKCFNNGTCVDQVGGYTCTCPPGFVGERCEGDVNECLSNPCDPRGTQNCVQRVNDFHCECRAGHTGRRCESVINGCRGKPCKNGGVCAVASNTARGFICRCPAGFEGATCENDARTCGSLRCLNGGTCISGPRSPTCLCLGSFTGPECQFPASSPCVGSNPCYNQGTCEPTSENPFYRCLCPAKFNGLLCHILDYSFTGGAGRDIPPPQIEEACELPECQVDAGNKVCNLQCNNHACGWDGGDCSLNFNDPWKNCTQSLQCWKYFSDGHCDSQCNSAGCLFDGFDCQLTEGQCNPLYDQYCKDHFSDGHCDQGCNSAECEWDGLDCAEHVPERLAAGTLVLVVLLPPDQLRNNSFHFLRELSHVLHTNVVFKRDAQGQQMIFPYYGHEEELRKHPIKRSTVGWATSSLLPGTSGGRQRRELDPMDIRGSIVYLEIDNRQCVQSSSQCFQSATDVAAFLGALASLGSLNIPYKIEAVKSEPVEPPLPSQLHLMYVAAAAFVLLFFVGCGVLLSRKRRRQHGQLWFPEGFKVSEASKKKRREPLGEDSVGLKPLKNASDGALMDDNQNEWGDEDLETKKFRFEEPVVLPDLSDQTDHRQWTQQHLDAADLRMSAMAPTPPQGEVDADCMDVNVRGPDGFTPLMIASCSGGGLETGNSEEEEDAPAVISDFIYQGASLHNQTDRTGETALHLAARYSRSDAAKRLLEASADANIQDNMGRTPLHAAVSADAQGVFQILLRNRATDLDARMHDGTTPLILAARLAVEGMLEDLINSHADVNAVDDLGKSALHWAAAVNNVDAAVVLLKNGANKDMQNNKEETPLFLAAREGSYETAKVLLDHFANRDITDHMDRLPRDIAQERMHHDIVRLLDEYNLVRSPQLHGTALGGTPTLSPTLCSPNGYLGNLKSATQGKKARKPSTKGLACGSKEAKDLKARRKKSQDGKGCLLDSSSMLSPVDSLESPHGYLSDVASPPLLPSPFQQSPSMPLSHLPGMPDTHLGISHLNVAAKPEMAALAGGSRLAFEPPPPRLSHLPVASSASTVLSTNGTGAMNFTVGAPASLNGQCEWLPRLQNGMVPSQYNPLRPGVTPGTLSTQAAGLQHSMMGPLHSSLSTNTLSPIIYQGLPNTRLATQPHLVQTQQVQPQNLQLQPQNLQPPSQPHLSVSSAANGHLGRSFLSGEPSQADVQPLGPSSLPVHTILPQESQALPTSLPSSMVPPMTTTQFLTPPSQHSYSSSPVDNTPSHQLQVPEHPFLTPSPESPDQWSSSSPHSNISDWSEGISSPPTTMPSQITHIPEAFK
UniProt O70293, sequence (O70293 whole entry): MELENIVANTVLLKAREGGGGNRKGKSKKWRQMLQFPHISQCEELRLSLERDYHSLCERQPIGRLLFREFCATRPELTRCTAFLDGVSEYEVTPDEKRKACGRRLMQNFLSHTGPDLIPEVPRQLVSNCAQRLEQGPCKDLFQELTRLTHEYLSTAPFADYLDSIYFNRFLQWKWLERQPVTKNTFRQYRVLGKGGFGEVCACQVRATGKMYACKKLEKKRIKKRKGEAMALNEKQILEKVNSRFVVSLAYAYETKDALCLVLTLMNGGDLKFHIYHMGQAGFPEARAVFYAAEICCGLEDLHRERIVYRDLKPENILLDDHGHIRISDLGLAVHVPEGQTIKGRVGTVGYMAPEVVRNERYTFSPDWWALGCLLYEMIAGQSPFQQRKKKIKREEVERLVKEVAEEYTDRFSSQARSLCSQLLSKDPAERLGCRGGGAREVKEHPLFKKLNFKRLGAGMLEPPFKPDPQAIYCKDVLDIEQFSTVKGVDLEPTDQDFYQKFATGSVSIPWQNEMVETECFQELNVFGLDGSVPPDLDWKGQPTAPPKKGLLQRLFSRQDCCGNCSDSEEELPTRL
UniProt Q9D6M3, sequence (Q9D6M3 whole entry): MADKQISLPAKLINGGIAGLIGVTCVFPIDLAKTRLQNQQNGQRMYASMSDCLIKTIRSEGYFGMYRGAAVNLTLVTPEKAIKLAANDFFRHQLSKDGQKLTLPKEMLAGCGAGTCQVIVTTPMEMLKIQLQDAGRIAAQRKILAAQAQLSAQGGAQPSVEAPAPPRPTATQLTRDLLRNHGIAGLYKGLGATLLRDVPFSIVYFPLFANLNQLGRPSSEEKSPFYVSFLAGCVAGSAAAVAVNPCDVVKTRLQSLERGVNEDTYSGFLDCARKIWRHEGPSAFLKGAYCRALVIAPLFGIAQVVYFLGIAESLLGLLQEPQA
UniProt Q8CC86, sequence (Q8CC86 whole entry): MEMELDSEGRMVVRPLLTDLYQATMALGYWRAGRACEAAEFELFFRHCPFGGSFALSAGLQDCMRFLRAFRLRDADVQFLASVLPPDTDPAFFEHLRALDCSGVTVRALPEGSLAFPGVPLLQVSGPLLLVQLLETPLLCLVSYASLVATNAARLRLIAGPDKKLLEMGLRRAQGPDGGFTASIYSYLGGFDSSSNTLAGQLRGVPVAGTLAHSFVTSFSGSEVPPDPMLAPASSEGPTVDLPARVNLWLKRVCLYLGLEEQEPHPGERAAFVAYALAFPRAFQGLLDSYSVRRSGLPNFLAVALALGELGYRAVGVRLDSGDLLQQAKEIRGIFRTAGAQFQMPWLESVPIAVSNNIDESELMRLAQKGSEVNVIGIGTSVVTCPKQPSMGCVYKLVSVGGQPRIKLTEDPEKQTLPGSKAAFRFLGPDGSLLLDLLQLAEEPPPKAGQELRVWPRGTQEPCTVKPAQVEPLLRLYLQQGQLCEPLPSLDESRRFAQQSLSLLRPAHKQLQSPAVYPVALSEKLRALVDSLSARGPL
UniProt Q64464, sequence (Q64464 whole entry): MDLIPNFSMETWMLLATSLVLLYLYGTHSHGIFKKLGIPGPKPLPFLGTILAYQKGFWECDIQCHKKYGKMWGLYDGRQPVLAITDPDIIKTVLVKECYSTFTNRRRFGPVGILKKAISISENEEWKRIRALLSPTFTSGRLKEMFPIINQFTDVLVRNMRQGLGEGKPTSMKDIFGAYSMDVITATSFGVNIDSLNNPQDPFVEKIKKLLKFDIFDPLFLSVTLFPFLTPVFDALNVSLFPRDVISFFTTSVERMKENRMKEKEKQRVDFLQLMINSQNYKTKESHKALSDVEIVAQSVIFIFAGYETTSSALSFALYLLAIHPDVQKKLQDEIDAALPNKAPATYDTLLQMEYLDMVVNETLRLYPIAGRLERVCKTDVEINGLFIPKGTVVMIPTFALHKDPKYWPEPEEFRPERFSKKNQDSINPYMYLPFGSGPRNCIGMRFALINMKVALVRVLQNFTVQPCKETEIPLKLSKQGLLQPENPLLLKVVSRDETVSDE
UniProt Q9R257, sequence (Q9R257 whole entry): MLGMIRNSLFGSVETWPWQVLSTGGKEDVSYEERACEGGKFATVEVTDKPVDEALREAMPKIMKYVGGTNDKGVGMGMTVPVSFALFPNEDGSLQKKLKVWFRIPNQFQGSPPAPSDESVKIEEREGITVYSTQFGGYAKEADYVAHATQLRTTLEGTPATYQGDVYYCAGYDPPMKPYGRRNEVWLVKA

Row | Target | log2 fold change
1 | UniProt Q9WU19 (peptide sequence: LAMALSGCQNVK, peptide start residue: 342) | 0.411
2 | UniProt P19253 (peptide sequence: LAHEVGWK, peptide start residue: 141) | 0.254
3 | UniProt Q8VDU5 (peptide sequence: IAGLYDLDKTLGR, peptide start residue: 12) | -1.42
4 | UniProt Q6PGL7 (peptide sequence: RPTSFADELAAR, peptide start residue: 281) | -0.483
5 | UniProt Q9R257 (peptide sequence: FATVEVTDKPVDEALR, peptide start residue: 41) | -0.672
6 | UniProt Q9D6M3 (peptide sequence: LAANDFFR, peptide start residue: 84) | 0.616
7 | UniProt Q01705 (peptide sequence: QWTQQHLDAADLR, peptide start residue: 1832) | -0.742
8 | UniProt P14576 (peptide sequence: SAIDLEEMASGLNKRK, peptide start residue: 58) | 0.95
9 | UniProt O70293 (peptide sequence: EFCATRPELTR, peptide start residue: 69) | -1.23
10 | UniProt Q7TT50 (peptide sequence: FQFPSHVTDVSEEAK, peptide start residue: 300) | -1.06
11 | UniProt Q9QXD1 (peptide sequence: LFEWAQK, peptide start residue: 649) | -0.551
12 | UniProt P41216 (peptide sequence: WLLDFASK, peptide start residue: 389) | 0.328
13 | UniProt Q8R1Q8 (peptide sequence: NIDLVYK, peptide start residue: 292) | 0.28
14 | UniProt Q03963 (peptide sequence: DLKPGNIFLVDER, peptide start residue: 376) | -1.55
15 | UniProt Q61268 (peptide sequence: TQAWLQSSR, peptide start residue: 94) | 0.77
16 | UniProt Q8CC86 (peptide sequence: VCLYLGLEEQEPHPGER, peptide start residue: 253) | -0.575
17 | UniProt Q03147 (peptide sequence: DKNTNQIVAIKK, peptide start residue: 31) | -2.43
18 | UniProt P43883 (peptide sequence: DQYPYLR, peptide start residue: 38) | 0.671
19 | UniProt Q9JIZ0 (peptide sequence: LAGICTIQLK, peptide start residue: 207) | 0.276
20 | UniProt Q5M8N4 (peptide sequence: LGLGGPIGSGR, peptide start residue: 177) | -0.493
21 | UniProt Q64464 (peptide sequence: ALLSPTFTSGR, peptide start residue: 131) | -0.724
22 | UniProt Q63932 (peptide sequence: ISELGAGNGGVVTK, peptide start residue: 75) | -0.512
23 | UniProt P18653 (peptide sequence: ADPSQFELLK, peptide start residue: 57) | -1.44
24 | UniProt P51881 (peptide sequence: KGTDIMYTGTLDCWRK, peptide start residue: 245) | 0.454
25 | UniProt Q91VJ4 (peptide sequence: DTGHVYAMK, peptide start residue: 110) | -3.23
26 | UniProt Q3U3Q1 (peptide sequence: VIELPLRPQLSLDCR, peptide start residue: 230) | -2
27 | UniProt Q921S7 (peptide sequence: HFVPWLAR, peptide start residue: 65) | 0.415
